Screening data (PubChem)
TDP1 cell CPT = growth inhibition of DT40 Tdp1-/-;hTDP1 cells with camptothecin (screen for TDP1 inhibitors); chicken DT40 Tdp1-/-;hTDP1 cells + 20 nM CPT, ATP luminescence, 48 h; Potency, µM (doses to about 46.2 µM), without a hit: at the highest dose activity change, negative = growth inhibition, most hits filed as inhibitors; hit rate 12% among 420,000; also: potency is read from the fitted curve at half-maximal effect; nearly all actives have a fitted effect of over 55% in size
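Cell growth measured by CellTiter-Glo luminescence after a minimum 48 h, 37 C compound exposure with 20 nM CPT in Tdp1-knockout DT40 cells stably expressing hTDP1, seeded 400/well; qHTS titration format.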
HT1080-NT tox = kills 2HG-producing HT-1080-NT fibrosarcoma cells. HT-1080-NT fibrosarcoma viability, CellTiter-Glo ATP luminescence, 48 h. Potency, µM (top dose mostly 46.1 µM), for the others: at the highest dose activity, negative = less viability, usual class: cytotoxic. hit rate 1.6% among 360,000;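 also: NT is the 2HG producing partner of a matched IDH1 knockdown line; potency is read from the fitted curve at half-maximal effect; 0% = DMSO-treated cells and -100% = media-only wells without cells; nearly all actives have a fitted effect of over 55% in size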
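Toxicity toward the 2HG-producing NT line was scored as %Activity, normalised to DMSO and no-cell wells, from CellTiter-Glo luminescence after 48 hours' treatment.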
IL1B secr inh = inhibitors of inflammasome signaling (IL-1 beta secretion) | THP-1 LPS/ATP IL-1B secretion, AlphaLISA, 16 h; active compounds read low | activity change, % at 57.5 µM | hit rate 4.7% among 360,000; in the data active = activity change below about -50%; inconclusive = mostly about -30% to -49%
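THP-1 cells pretreated 1 hr with compounds (up to 57.5 uM final), then stimulated with LPS (250 ng/mL final) plus ATP (1.25 mM final); secreted IL-1B measured by AlphaLISA after 16 hr, decreased signal indicating inhibition.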
HT1080 IDH1KD tx = kills HT-1080 cells with IDH1 knockdown; HT-1080 IDH1 knockdown viability, ATP luminescence, 48 h; Potency, µM (top dose mostly 46.1 µM), for the others: top-dose activity, negative = toxicity, most hits filed as cytotoxic; hit rate 2% among 360,000; AID 686971;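 also: potency is read from the fitted curve at half-maximal effect; 0% = DMSO wells and -100% = cell-free medium wells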
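IDH1KD HT-1080 cells, 750/well, RPMI + 5% FBS; compound pinned after 2 h settling; 48 h, 37 °C; CellTiter-Glo luminescence; % activity normalised to DMSO and no-cell wells; curves fitted, classed by r2 and efficacy.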
TDP1 cell noCPT = qHTS for Inhibitors of human tyrosyl-DNA phosphodiesterase 1 (TDP1): qHTS in cells in absence of CPT. DT40 Tdp1-/- hTDP1 cells, no CPT, ATP luminescence, 48 h. Potency, µM (doses to about 46.2 µM), for inactives: at the top dose activity change, negative = growth inhibition, most hits filed as inhibitors. hit rate 15% among 420,000; also: potency is read from the fitted curve at half-maximal effect; nearly all actives have a fitted effect of over 55% in size
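DT40 Tdp1-/-;hTDP1 cells, no CPT (DMSO vehicle only), 400 cells/well; compounds pin-transferred; ≥48 hr, 37 °C; CellTiter-Glo 30 min RT dark, luminescence read.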
Active calls of the source: *; ? = inconclusive; nt = no result shown; [ ] = another dose, or the depositor's remark. An excerpt weighted towards active compounds, which were near 19% of everything screened. Unless noted, calls follow the shape of the dose curve; as a rule, active = well fitted curve in the direction sought with a large enough effect; inconclusive = small, poorly fitted or top-dose-only effect, or another doubt; inactive = no such curve, though single readings can be large; an effect the other way counts as inactive or inconclusive. Unless noted, % is scaled to controls: 0 for no effect and ±100 for the full control effect.

SMILES | TDP1 cell CPT | HT1080-NT tox | IL1B secr inh | HT1080 IDH1KD tx | TDP1 cell noCPT
C=C1C=C(C(F)F)n2ncc(C(=O)NCc3ccccc3F)c2N1 | ? | nt | nt | nt | 11.2µM*
COc1cc2cc(c1Cl)N(C)C(=O)CC(OC(=O)C(C)N(C)C(C)=O)C1(C)OC1C(C)C1CC(O)(NC(=O)O1)C(OC)C=CC=C(C)C2 (configuration not stated) | 0.0461µM* | 0.0041µM* | 32.2 | ? | 0.13µM*
CN(C)[C@@H]1C(=O)C(C(N)=O)=C(O)[C@@]2(O)C(=O)C3=C(O)c4c(O)ccc(Cl)c4[C@@](C)(O)C3C[C@@H]12 (some centres not stated) | ? | ? | -12.4 | ? | 23.1µM*
COc1ccc(F)cc1CN1CCN(C(=O)CCC(=O)Nc2nnc(CC(C)C)s2)CC1 | ? | -2.9% | 21.5 | -4.0% | ?
CC(C)N=C(NC(C)C)N1CC1 | -7.8% | 1.9% | -3.3 | -0.4% | -0.4%
O=C1c2ccccc2-c2c1nc1c([n+]2[O-])CCCC1 | 11.6µM* | 8.7% | 7.6 | 16.3% | ?
CCN(CC)C(=O)c1ccc(NC(=O)c2cccc(S(=O)(=O)N3CCN(Cc4ccccc4)CC3)c2)cc1 | 18.4µM* | -10.0% | ? | -28.0% | 13µM*
CC/C(=N\Nc1cccc2ccccc12)c1c(O)[nH]c(=O)[nH]c1=O | 5.17µM* | -21.2% | -10.5 | -15.9% | 5.8µM*
CCN1CCN(c2cc(N3CCCC3)c(F)cc2[N+](=O)[O-])CC1 | ? | -11.7% | -6.6 | 0.7% | 16.4µM*
OC1(c2ccccc2)CCNC2CCCCC21 (configuration not stated) | 18.4µM* | 0.6% | -21.1 | 2.4% | ?
C=C1CCN([C@@H](Cc2ccccc2)C(=O)Nc2ccc(OC)cc2)S(=O)(=O)c2ccccc21 | ? | -0.8% | -9.7 | 3.7% | ?
O=S(=O)(c1cccc(C(F)(F)F)c1)N1Cc2ccccc2-n2nncc2C1 | 23.1µM* | -7.8% | 15.2 | -7.2% | 9.2µM*
O=C1N[C@H](Cc2ccccc2)C(=O)N2[C@@H]3[C@H](C[C@@H]12)c1ccccc1N3OOSc1ccccc1 | 16.4µM* | -1.3% | 0.0 | -15.3% | 18.4µM*
COc1cccc(Cn2c(-c3cccs3)noc2=O)c1 | -10.8% | -27.3% | -18.9 | ? | ?
COC(=O)C1=C(c2ccc(C(C)=O)cc2)C[C@@H]2CC[C@H]1N2C(=O)N1CCC(O)CC1 | 9.6% | -4.3% | 15.3 | 4.2% | 4.9%
COc1ccc(N2C(=O)/C(=C/c3ccc(OC)c(OC)c3)C(=O)NC2=S)cc1 | -3.7% | -4.1% | 0.0 | 2.8% | 3.6%
O=c1c2ccccc2nc(-c2ccco2)n1-c1nccs1 | ? | -7.0% | -9.3 | -17.8% | ?
O=C(CCC(=O)N1C[C@H]2C[C@@H](C1)c1cccc(=O)n1C2)NCc1cccc(C(F)(F)F)c1 | -17.3% | -1.9% | 18.0 | ? | -16.8%
COC(=O)c1c(N)[nH]c(C(=O)c2ccccc2)c1-c1ccc(Cl)cc1 | ? | 0.5% | 3.4 | 5.2% | ?
OC1(c2ccc(F)cc2)CC2CCC(C1)N2Cc1nnnn1C1CCCCC1 (configuration not stated) | -21.3% | -15.2% | ? | -1.0% | -27.6%
O=C(C[C@@H]1CC[C@@H]2[C@H](COC[C@H](O)CN2Cc2cccc(C(F)(F)F)c2)O1)NCc1ccc(Cl)cc1 | 11.6µM* | -22.3% | 9.3 | -26.7% | 8.2µM*
O=C(Cc1ccc(N(CCCl)CCCl)cc1)NC(Cc1ccc(Cl)cc1)C(=O)O (configuration not stated) | ? | 14.9% | 0.0 | 8.9% | ?
Cc1cc(C(=O)Nc2sc3c(c2C#N)CCC3)no1 | ? | 10µM* | 0.0 | ? | ?
CCOC(=O)C1(c2ccccc2)CCN(CCC(=O)Nc2ccc(F)cc2)CC1 | ? | -8.2% | -21.0 | -4.7% | ?
O=c1[nH]c(O)c(N=Nc2ccc(S(=O)(=O)N3CCOCC3)cc2)c(=O)[nH]1 | 27.7% | 9.3% | -11.9 | 23.6% | -6.4%
Cc1cccc(CN2CCCC(C(=O)c3ccc(C(F)(F)F)cc3)C2)n1 (configuration not stated) | ? | -0.4% | 17.2 | ? | 18.4µM*
